# Several values for one entry are separate records, joined by “and”; a condition that tells them apart may be missing. Equal values may be shown once. Records with an inconclusive call do not appear. Where a call stands in place of a potency, no number is given. Some compounds were tested as several samples or in several runs, with calls that do not always agree. Activity calls are given as the source filed them. The call rests on the fitted dose curve; in most records, active means well fitted curve in the direction sought with a large enough effect in the repeat runs; inconclusive means weak or mixed curves; inactive means no such curve, though single readings can be large; an effect the other way counts as inactive or inconclusive.
# Assays:
# [1] = biological target: Cytochrome P450 1A2 (Homo sapiens) (UniProt P05177); experiment: Cytochrome P450 Family 1 Subfamily A Member 2 (CYP1A2) small molecule antagonists: luciferase reporter qHTS assay (AID 1671199); further: potency means the concentration at half of the fitted maximal effect
# Method in brief: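 Signal from luciferin formed by CYP1A2 from a proluciferin substrate is read as luminescence, expressed in relative luminescence units. Compounds sit with enzyme 10 min, NADPH-driven reaction runs 1 h, all at room temperature.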
# [2] = biological target: Voltage-gated inwardly rectifying potassium channel KCNH2 (Homo sapiens) (UniProt Q12809); experiment: Human Ether-a-go-go-Related Gene (hERG) channel small molecule antagonists: fluorescence cell-based qHTS assay (AID 1671200);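 further: hERG-expressing U2OS cells given a thallium stimulus after FluxOR II dye loading; series mostly up to about 77 µM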
# Method in brief: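 First, 1000 cells per well are seeded and cultured overnight at 37 C. Next, FluxOR II dye is loaded for 1 h at room temperature, protected from light. After 10 more minutes, stimulus is added and fluorescence is read.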
# [3] = biological target: Cytochrome P450 3A4 (Homo sapiens) (UniProt P08684); experiment: Cytochrome P450 Family 3 Subfamily A Member 4 (CYP3A4) small molecule antagonists: luciferase reporter qHTS assay (AID 1671201); further: potency means the concentration at half of the fitted maximal effect
# Method in brief: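 Enzyme and proluciferin substrate are mixed with test chemicals for 10 min, then NADPH regeneration system drives turnover for 1 h at room temperature. A detection reagent halts the reaction; luminescence after 20 min gives relative activity.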
# Further: nearly all actives have a fitted effect of over 50% in size.
# Chain of Cytochrome P450 1A2 (Homo sapiens) (P05177 whole entry, looked up): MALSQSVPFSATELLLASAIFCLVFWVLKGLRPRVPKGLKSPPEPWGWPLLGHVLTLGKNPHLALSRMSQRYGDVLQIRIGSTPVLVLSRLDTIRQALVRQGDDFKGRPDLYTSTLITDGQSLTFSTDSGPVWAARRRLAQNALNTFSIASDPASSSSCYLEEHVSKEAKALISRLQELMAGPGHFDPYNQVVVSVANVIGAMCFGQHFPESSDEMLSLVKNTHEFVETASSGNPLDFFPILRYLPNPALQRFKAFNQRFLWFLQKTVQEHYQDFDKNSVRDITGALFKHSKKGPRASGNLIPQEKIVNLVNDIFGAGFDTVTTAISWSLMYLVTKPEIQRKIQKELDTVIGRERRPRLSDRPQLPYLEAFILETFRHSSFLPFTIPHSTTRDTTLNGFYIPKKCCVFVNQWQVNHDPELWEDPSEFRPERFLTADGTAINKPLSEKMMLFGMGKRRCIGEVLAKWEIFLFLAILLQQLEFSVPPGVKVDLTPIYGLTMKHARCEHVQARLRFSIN
# Chain of Cytochrome P450 3A4 (Homo sapiens) (P08684 whole entry, looked up): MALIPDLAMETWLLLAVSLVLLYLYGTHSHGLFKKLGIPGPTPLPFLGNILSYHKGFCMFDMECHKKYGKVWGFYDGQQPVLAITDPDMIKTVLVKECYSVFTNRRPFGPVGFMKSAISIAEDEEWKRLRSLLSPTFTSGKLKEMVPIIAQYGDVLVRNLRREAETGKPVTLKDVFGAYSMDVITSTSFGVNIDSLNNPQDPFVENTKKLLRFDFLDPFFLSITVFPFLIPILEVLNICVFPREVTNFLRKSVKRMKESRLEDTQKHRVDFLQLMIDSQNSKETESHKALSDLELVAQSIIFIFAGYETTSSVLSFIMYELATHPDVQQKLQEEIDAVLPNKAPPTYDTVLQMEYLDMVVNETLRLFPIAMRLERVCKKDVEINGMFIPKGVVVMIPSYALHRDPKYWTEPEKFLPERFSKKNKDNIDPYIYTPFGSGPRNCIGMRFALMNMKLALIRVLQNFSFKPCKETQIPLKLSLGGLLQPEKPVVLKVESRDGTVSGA
# Chain of Voltage-gated inwardly rectifying potassium channel KCNH2 (Homo sapiens) (Q12809 whole entry, looked up): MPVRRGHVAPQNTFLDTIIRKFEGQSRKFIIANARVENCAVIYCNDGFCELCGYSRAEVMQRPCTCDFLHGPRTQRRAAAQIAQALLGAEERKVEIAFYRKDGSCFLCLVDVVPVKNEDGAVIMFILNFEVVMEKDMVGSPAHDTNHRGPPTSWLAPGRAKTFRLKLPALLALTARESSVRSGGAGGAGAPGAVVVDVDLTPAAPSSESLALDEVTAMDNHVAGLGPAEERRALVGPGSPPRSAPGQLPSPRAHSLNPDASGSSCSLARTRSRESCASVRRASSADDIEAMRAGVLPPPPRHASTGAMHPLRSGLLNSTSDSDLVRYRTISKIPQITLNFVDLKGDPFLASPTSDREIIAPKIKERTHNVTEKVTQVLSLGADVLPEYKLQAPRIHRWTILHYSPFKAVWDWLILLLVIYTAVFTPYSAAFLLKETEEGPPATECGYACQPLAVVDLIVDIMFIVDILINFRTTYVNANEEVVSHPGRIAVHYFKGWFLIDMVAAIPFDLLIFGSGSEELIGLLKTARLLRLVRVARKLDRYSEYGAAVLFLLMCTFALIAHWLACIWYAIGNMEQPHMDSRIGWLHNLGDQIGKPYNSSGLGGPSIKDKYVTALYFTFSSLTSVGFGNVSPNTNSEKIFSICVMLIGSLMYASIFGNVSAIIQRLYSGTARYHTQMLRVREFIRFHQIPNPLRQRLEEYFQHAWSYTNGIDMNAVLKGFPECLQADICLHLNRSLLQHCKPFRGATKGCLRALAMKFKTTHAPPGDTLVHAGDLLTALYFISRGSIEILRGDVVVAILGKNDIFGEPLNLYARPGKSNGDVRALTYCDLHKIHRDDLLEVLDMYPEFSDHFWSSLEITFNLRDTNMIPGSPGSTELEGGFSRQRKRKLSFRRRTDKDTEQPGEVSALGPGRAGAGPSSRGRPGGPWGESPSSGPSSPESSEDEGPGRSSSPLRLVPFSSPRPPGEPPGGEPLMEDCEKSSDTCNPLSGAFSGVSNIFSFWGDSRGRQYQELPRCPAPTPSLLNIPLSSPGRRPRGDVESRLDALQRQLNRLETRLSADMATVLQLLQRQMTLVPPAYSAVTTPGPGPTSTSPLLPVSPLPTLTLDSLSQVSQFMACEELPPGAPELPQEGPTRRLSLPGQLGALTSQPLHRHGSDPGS
Structure (SMILES),Potency [1],outcome [2],Potency [3]
CCCCC1C(=O)N(c2ccccc2)N(c2ccccc2)C1=O,inactive,inactive,
NNC(=O)c1ccncc1,40 µM (active) and 26.5 µM (active) and 27.5 µM (active),inactive,
O=C(O)c1cccc([N+](=O)[O-])c1,inactive,inactive,inactive
NC(=O)c1ccccc1O,inactive,inactive,inactive
CC(C)[C@@H]1CC[C@@H](C)C[C@H]1O,inactive,inactive,inactive
CCC1(c2ccccc2)C(=O)NCNC1=O,inactive,inactive,inactive
O=C(C1CCCCC1)N1CC(=O)N2CCc3ccccc3C2C1 (configuration not stated),31.7 µM (active) and 28.3 µM (active) and 17.4 µM (active),inactive,
Nc1ccn([C@H]2CC[C@@H](CO)O2)c(=O)n1,inactive,inactive,inactive
CC(=O)OCC(COC(C)=O)OC(C)=O,62.5 µM (active) and inactive,inactive,inactive
OC(Cn1cncn1)(Cn1cncn1)c1ccc(F)cc1F,inactive,inactive,
O=S(=O)(O)c1ccc2cc(O)ccc2c1,inactive and 39.9 µM (active),inactive,inactive
CCCC(O)C(CC)CO (configuration not stated),inactive,inactive,inactive
CCCN(CCC)S(=O)(=O)c1ccc(C(=O)O)cc1,inactive,inactive,
O=C(O)CCC(=O)O,inactive,inactive,inactive
O=C(O)CS,inactive,inactive,inactive
CC1(C)[C@@H]2CC[C@@]1(C)C(=O)C2,inactive,inactive,inactive
Nc1ccc(C(=O)O)cc1,inactive,inactive,inactive
O=C1NC(=O)c2ccccc21,inactive,inactive,inactive
NC(N)=NC(=O)c1nc(Cl)c(N)nc1N,inactive,inactive,inactive
N=C(N)c1ccc(OCCCCCOc2ccc(C(=N)N)cc2)cc1,inactive,,
Cc1cc(=O)[nH]c(=S)[nH]1,inactive,inactive,inactive
C[C@]12C=CC(=O)C=C1CC[C@@H]1[C@@H]2[C@@H](O)C[C@@]2(C)[C@H]1CC[C@]2(O)C(=O)CO,inactive,inactive,inactive
Cc1cn([C@H]2C[C@H](N=[N+]=[N-])[C@@H](CO)O2)c(=O)[nH]c1=O,inactive,inactive,inactive

Structure (SMILES),Potency [1],outcome [2],Potency [3]
CC(O)C(=O)O (configuration not stated),inactive and 24.5 µM (active),inactive,inactive
CCCCCCCCCCCCCCCC(=O)O,39.9 µM (active) and inactive,inactive,inactive
O=C(c1ccccc1)C(O)c1ccccc1 (configuration not stated),31.4 µM (active) and 12.9 µM (active),inactive,inactive
CCCC(CCC)C(=O)O,5.62 µM (active) and inactive,inactive,inactive
CC(C)(Oc1ccc(C2CC2(Cl)Cl)cc1)C(=O)O (configuration not stated),inactive,inactive,inactive
Cc1cc(=O)n(-c2ccccc2)n1C,inactive,inactive,inactive
Nc1ccc(O)c(C(=O)O)c1,inactive,inactive,inactive
O=C(O)c1[nH]n(-c2ccc(S(=O)(=O)O)cc2)c(=O)c1N=Nc1ccc(S(=O)(=O)O)cc1,inactive,inactive,inactive
Nc1ccc(S(=O)(=O)Nc2nccs2)cc1,inactive,inactive,inactive
C/C=C/c1ccc(OC)cc1,inactive and 17.4 µM (active),inactive,
O=C(O)CCCCCCCC(=O)O,inactive,inactive,inactive
Nc1ccc(S(=O)(=O)c2ccc(N)cc2)cc1,inactive,inactive,inactive
O=NO,,inactive,
CCOc1ccc(NC(=O)CC(C)O)cc1 (configuration not stated),,inactive,inactive
O=S(=O)(O)NC1CCCCC1,,inactive,
Cc1noc(NS(=O)(=O)c2ccc(N)cc2)c1C,inactive,inactive,inactive
CCCNC(=O)NS(=O)(=O)c1ccc(Cl)cc1,inactive and 15.5 µM (active),inactive,inactive
CC(=O)NS(=O)(=O)c1ccc(N)cc1,inactive,inactive,inactive
NC(N)=O,inactive,inactive,inactive
CC(O)CO (configuration not stated),inactive,inactive,27.2 µM (active) and inactive
O=C(O)/C=C\C(=O)O,inactive,inactive,inactive
CC(=O)Nc1nnc(S(N)(=O)=O)s1,inactive,inactive,inactive
